# Experimental data: PubChem BioAssay AID1745847 (National Center for Advancing Translational Sciences (NCATS), 2022)
# Hit rate of the full screen: of about 2,100 compounds, about 670 (32%) were called active. About 50% were inconclusive and are not listed. This is one part of the list. A number with no mark means an inactive call. Calls come from the whole dose curve; as a rule, active = well fitted inhibition curve with a large enough effect; inconclusive = small, poorly fitted or top-dose-only effect; inactive = no such curve, though single readings can be large or run the other way.
# Test: CMV-Luciferase Counterscreen for Inhibitors of ATXN expression; note: nearly all actives have a fitted effect of over 55% in size
# Settings: HEK-293 CMV-luciferase reporter, luminescence, 24 h; series mostly up to 57.5 µM
# % is set by controls: 0 for no effect and ±100 for the full control effect; potency is the fitted concentration of half-maximal effect.
Compound,Potency,"activity change, negative = inhibition"
O=C(CN1C(=O)c2ccccc2S1(=O)=O)N1CCc2ccccc21,0.224 µM (active),–
COc1ccc(O)c(/C=N/NC(=O)c2ccc(CSc3nc(C)cc(C)n3)cc2)c1,2.82 µM (active),–
CCN(CC)c1ccc(/C=N/NC(=O)CCC(=O)NCc2ccccc2)c(O)c1,3.16 µM (active),–
O=C(NNC1=Nc2ccccc2SC1)c1ccc(Cl)cc1,1.78 µM (active),–
COc1ccc(CN(C)C(=O)c2cccc(NC(=O)CC3SC(N4CCCCC4)=NC3=O)c2)c(OC)c1 (configuration not stated),10 µM (active),–
Cc1ccc2nc(N(CCCN(C)C)C(=O)c3ccc(S(=O)(=O)N4CCCCCC4)cc3)sc2c1,–,-18.5% [at 11.4 µM]
Cc1ccc(/C=C2\SC(=S)N(CCCC(=O)Nc3ccccc3C(=O)O)C2=O)cc1,2 µM (active),–
O=C(N/N=C/c1ccc(O)cc1O)c1ccc(CN2C(=O)c3cccc4cccc2c34)cc1,1.78 µM (active),–
Fc1ccc2[nH]c3c(N4CCc5ccccc5C4)ncnc3c2c1,2.82 µM (active),–
O=C(COc1ccccc1Cl)Nc1ccc(N2CCN(C(=O)c3ccccc3)CC2)cc1,3.55 µM (active),–
O=C(NC(=S)NCc1nc2ccccc2[nH]1)c1ccc(F)cc1,–,290% [at 11.4 µM]
NNC(=O)/C(=N/Nc1ccccc1)S(=O)(=O)c1ccc(Cl)cc1,3.55 µM (active),–
CC(SC(C)C(=O)NN=Cc1cccc(Cl)c1)C(=O)NN=Cc1cccc(Cl)c1 (configuration not stated),–,-24.3% [at 11.4 µM]
Cc1ccc(S(=O)(=O)/C(=C/Cl)NC(=O)c2ccccc2)cc1,11.2 µM (active),–
O=C(c1cccc(Cl)c1)c1nn(-c2ccccc2)c(=O)cc1C(F)(F)F,25.1 µM (active),–
O=C(COc1ccccc1)NCC(=O)N/N=C/c1ccc(O)cc1O,14.1 µM (active),–
O=C(N/N=C/c1c(O)ccc2ccccc12)c1ccc(CO)nc1,8.91 µM (active),–
CCCC(=O)Nc1c(C(=O)OCC)[nH]c2ccccc12,–,-4.94% [at 11.4 µM]
CC1CCCCN1S(=O)(=O)c1ccc(C(=O)Nc2nnc(-c3ccncc3)o2)cc1 (configuration not stated),8.91 µM (active),–
COc1cccc(/C=N/NC(=O)Cn2nc(C)c([N+](=O)[O-])c2C)c1O,8.91 µM (active),–
CCOC(=O)c1ccc(N=c2sc(C(=O)OC)cc(=O)n2-c2ccc(C(=O)OCC)cc2)cc1,–,-3.07% [at 11.4 µM]
COc1ccc(N=Cc2cc3c(cc2O)OC(N)=C(C#N)C3c2ccccc2)cc1 (configuration not stated),–,-22.6% [at 11.4 µM]
NS(=O)(=O)c1ccc(CCNC(=O)COC(=O)/C=C/c2cc(Br)ccc2F)cc1,–,-4.52% [at 11.4 µM]
O=[N+]([O-])c1ccc(NC(c2ccccc2)c2ccc3cccnc3c2O)cc1 (configuration not stated),2.51 µM (active),–
Cc1cc(C)c2nc(N3CCCC(C(=O)N4CCN(c5ncccn5)CC4)C3)sc2c1 (configuration not stated),3.55 µM (active),–
O=[N+]([O-])c1ccc(/C=N/N=C/c2ccc([N+](=O)[O-])o2)o1,14.1 µM (active),–

Compound,Potency,"activity change, negative = inhibition"
CCCCC(=O)NC(c1ccc(N(C)C)cc1)c1ccc2cccnc2c1O (configuration not stated),1.78 µM (active),–
Cc1cc(C)n(-c2nc(NCCN(C)C)c3c4c(sc3n2)COC(C)(C)C4)n1,–,-12.1% [at 11.4 µM]
CCN1CCN(c2ccc(S(=O)(=O)N3CCCCC3)cc2NC(=O)/C=C/c2ccc([N+](=O)[O-])cc2)CC1,–,-17.9% [at 11.4 µM]
O=C(CCN1CCN(c2ccccc2)CC1)N/N=C/c1ccccc1O,0.501 µM (active),–
CCCC(=O)NC(c1ccc(OC)c(OC)c1)c1cc(Cl)c2cccnc2c1O (configuration not stated),4.47 µM (active),–
O=C(OCCN1C(=O)c2cccc3c(N4CCOCC4)ccc(c23)C1=O)c1ccccc1Cl,15.8 µM (active),–
CCOC(=O)C1CCN(c2ncnc3c2cnn3-c2ccc(Cl)cc2)CC1,2.24 µM (active),–
O=C(N/N=C/c1ccc(O)cc1O)c1ccncc1,3.98 µM (active),–
Cc1nc2cc(NC(=O)CSc3nc4c(C)cccc4cc3C#N)ccc2s1,inactive,–
CC(=O)N1c2ccc(S(=O)(=O)N3CCC(C(=O)Nc4cccc(C(F)(F)F)c4)CC3)cc2CC1C (configuration not stated),8.91 µM (active),–
Cc1cc2oc3cc(NCCC4CCCN4C)ccc3c(=O)c2cc1C (configuration not stated),inactive,–
CN(C)CCC(c1ccc(Br)cc1)c1ccccn1 (configuration not stated),inactive,–
N=c1c2c(n(Cc3ccc(Br)cc3)c3c1CCC3)CCCC2,0.501 µM (active),–
C=CCn1cnc2c(c1=O)c1nc3ccccc3nc1n2/N=C/c1cc(OC)c(OC)c(OC)c1,inactive,–
O=C(c1ccc(F)cc1F)C1CCN(c2ccc([N+](=O)[O-])cn2)CC1,4.47 µM (active),–
Brc1cnc2nc(SCc3nc4ccccc4[nH]3)[nH]c2c1,–,361% [at 11.4 µM]
COCCNC(=O)c1cccc(Nc2nc(-c3ccccc3)c3cc(Cl)ccc3n2)c1,15.8 µM (active),–
Cc1ccc(NC(=O)c2cnc(N3CCN(c4ccccn4)CC3)c3ccccc23)c(Br)c1,14.1 µM (active),–
O=C(N/N=C/c1cc([N+](=O)[O-])ccc1O)c1cc(-c2ccccc2)nc2ccccc12,1.78 µM (active),–
N/C(=C\C(=O)c1cc(Cl)ccc1O)C(Cl)(Cl)Cl,–,21.6% [at 11.4 µM]
NC(Cc1ccc(C(F)(F)F)cc1)c1csc(Nc2ccc(C(=O)NCc3ccco3)cn2)n1 (configuration not stated),–,-23.4% [at 11.4 µM]
Oc1ccc(C[C@@H]2CNCCN2CCc2cc(C(F)(F)F)cc(C(F)(F)F)c2)cc1,–,-21.2% [at 11.4 µM]
Cc1nc(SCC(=O)Nc2ccc(S(=O)(=O)N3CCOCC3)cc2)c2c(C)c(C)sc2n1,2.82 µM (active),–
Cc1csc(NC(=O)COCC(=O)O)c1-c1nc2ccccc2s1,inactive,–
CC(C)(O)C#Cc1ccc([C@@H]2C[C@H]3CN(c4ccccc4)C(=O)[C@]34CCCN24)s1,inactive,–
COc1cc2c3nnc(-c4ccc(F)cc4)c-3cn(Cc3ccc(F)cc3)c2cc1OC,–,-11.8% [at 11.4 µM]
